Data reported in PubChem BioAssay (NCATS).
Records with an inconclusive call do not appear. Unmarked numbers belong to inactive results. Activity calls are given as the source filed them. Calls follow the shape of the dose curve; as a rule, active = well fitted cell-killing curve with a large enough effect; inconclusive = small, poorly fitted or top-dose-only effect; inactive = flat fitted curve, though single readings scatter.

Test: qHTS of pediatric cancer cell lines to identify multiple opportunities for drug repurposing: Primary screen for BT-12 cells (AID 1347101); also: nearly all actives have a fitted effect of over 25% in size;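 as to activity change, negative = cytotoxic: plate controls were DMSO for no effect and bortezomib positive control for full effect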
Conditions: BT-12 viability, CellTiter-Glo luminescence, 48 h; series mostly up to 57.3 µM; activity change, negative = cytotoxic: at the top concentration
In short: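 Cells (500-1,000/well) rested 5 h, then received compounds for 48 h; metabolically active cells were measured by CellTiter-Glo luminescence. Final concentrations spanned up to 46 µM (MIPE, 11-point) or 0.59 nM-46 µM (NPC, 8-point) in primary screens, 11-point in follow-ups.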
Potency is read from the fitted curve at half-maximal effect.

Row | SMILES | activity change, negative = cytotoxic [%] | Potency
1 | NCC1CCC(C(=O)O)CC1 (stereo not drawn) | 9.4 | 
2 | CC(C)N(CCCNC(=O)Nc1ccc(C(C)(C)C)cc1)C[C@H]1O[C@@H](n2cc(Br)c3c(N)ncnc32)[C@H](O)[C@H]1O |  | 24.3 µM (active)
3 | N[C@@H](CC(=O)N1CCn2c(nnc2C(F)(F)F)C1)Cc1cc(F)c(F)cc1F | 9.66 | 
4 | CCOC(=O)[C@H]1O[C@H]1C(=O)N[C@@H](CC(C)C)C(=O)NCCC(C)C | 7.59 | 
5 | CNC(=O)c1cc(Oc2ccc(NC(=O)Nc3ccc(Cl)c(C(F)(F)F)c3)c(F)c2)ccn1 |  | 12.2 µM (active)
6 | OC1CCC(Nc2ncc3nc(Nc4c(F)cc(F)cc4F)n([C@@H]4CCOC4)c3n2)CC1 (stereo partly drawn) | 9.35 | 
7 | C#CCN(C)CC1=Cc2ccccc2Oc2ccccc21 | -19.6 | 
8 | O=C(O)CCNc1cc(N2CCc3ccccc3CC2)nc(-c2ccccn2)n1 | -14.7 | 
9 | CC[C@H](C)C(=O)O[C@H]1C[C@H](O)C=C2C=C[C@H](C)[C@H](CC[C@@H](O)C[C@@H](O)CC(=O)O)[C@H]21 | -9.06 | 
10 | O=c1[nH]c(=O)n([C@H]2C[C@@H](O)[C@@H](CO)O2)cc1C(F)(F)F |  | 10.9 µM (active)
11 | CCCCCOC(=O)Nc1nc(=O)n([C@@H]2O[C@H](C)[C@@H](O)C2O)cc1F (stereo partly drawn) | 1.01 | 
12 | Cc1ccc(C(=O)N(CCCN)[C@@H](c2nc3cc(Cl)ccc3c(=O)n2Cc2ccccc2)C(C)C)cc1 |  | 0.001 µM (active)
13 | COc1cc2nccc(Oc3ccc(NC(=O)Nc4ccc(F)cc4F)c(F)c3)c2cc1OC | -15.9 | 

Test: qHTS of pediatric cancer cell lines to identify multiple opportunities for drug repurposing: Primary screen for Rh18 cells (AID 1347102); also: nearly all actives have a fitted effect of over 65% in size; as to activity change, negative = cytotoxic: % is scaled to controls: 0 for no effect and ±100 for the full control effect
Conditions: Rh18 rhabdomyosarcoma viability, CellTiter-Glo luminescence, 48 h; series mostly up to 46 µM; activity change, negative = cytotoxic: at the top concentration
In short: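 Viability after 48 h compound treatment at 37C, 500-1,000 cells/well, read as ATP luminescence with CellTiter-Glo. Primary screens used 11-point (MIPE, 0.78 nM-46 µM) or 8-point (NPC, 0.59 nM-46 µM) final concentrations; follow-up screens used 11-point dilutions.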

Row | SMILES | activity change, negative = cytotoxic [%] | Potency
14 | NCC1CCC(C(=O)O)CC1 (stereo not drawn) | -0.29 | 
15 | N[C@@H](CC(=O)N1CCn2c(nnc2C(F)(F)F)C1)Cc1cc(F)c(F)cc1F | -0.849 | 
16 | CCOC(=O)[C@H]1O[C@H]1C(=O)N[C@@H](CC(C)C)C(=O)NCCC(C)C | -2.55 | 
17 | CN(C)N=Nc1nc[nH]c1C(N)=O | 4.08 | 
18 | COc1cc2nccc(Oc3ccc(NC(=O)Nc4cc(C)on4)c(Cl)c3)c2cc1OC |  | 18.7 µM (active)
19 | CNC(=O)c1cc(Oc2ccc(NC(=O)Nc3ccc(Cl)c(C(F)(F)F)c3)c(F)c2)ccn1 |  | 23.5 µM (active)
20 | OC1CCC(Nc2ncc3nc(Nc4c(F)cc(F)cc4F)n([C@@H]4CCOC4)c3n2)CC1 (stereo partly drawn) | -4.49 | 
21 | CCCCC[C@H](O)C=C[C@H]1[C@H](O)CC(=O)[C@H]1CC=CCCCC(=O)O | 15.3 | 
22 | Fc1ccc(C(c2ccc(F)cc2)N2CCN(CC=Cc3ccccc3)CC2)cc1 | -21.5 | 
23 | O=C(O)CCNc1cc(N2CCc3ccccc3CC2)nc(-c2ccccn2)n1 | 15.4 | 
24 | O=C(Nc1cccc(C(F)(F)F)c1)Nc1cc(S(=O)(=O)NC2CC2)ccc1-c1ccsc1 | -24.5 | 
25 | CC[C@H](C)C(=O)O[C@H]1C[C@H](O)C=C2C=C[C@H](C)[C@H](CC[C@@H](O)C[C@@H](O)CC(=O)O)[C@H]21 | 1.76 | 
26 | O=c1[nH]c(=O)n([C@H]2C[C@@H](O)[C@@H](CO)O2)cc1C(F)(F)F | -6.35 | 
27 | Cc1ccc(C2=Nc3ccc(Cl)cc3OC2)cc1 | 10.7 | 
28 | CN(C)S(=O)(=O)c1ccc2c(c1)C(=Cc1cc3c([nH]1)CCCC3)C(=O)N2 | -4.81 | 
29 | CCCCCOC(=O)Nc1nc(=O)n([C@@H]2O[C@H](C)[C@@H](O)C2O)cc1F (stereo partly drawn) | -2.09 | 
30 | CC(=O)NCCC(=O)N[C@@H](CCC(N)=O)C(=O)N[C@@H](CO)C(=O)N[C@@H](CCC(N)=O)C(=O)N[C@@H](CCC(N)=O)C(=O)N[C@H](C(=O)N[C@@H](Cc1ccccc1)C(=O)N[C@]1(C)CCCCCCC=CCCC[C@@](C)(C(=O)N[C@@H](CCC(N)=O)C(=O)N[C@@H](CC(N)=O)C(N)=O)NC(=O)[C@H](CC(C)C)NC(=O)[C@H](CC(C)C)NC(=O)[C@@H](CCCNC(=N)N)NC(=O)[C@H](Cc2c[nH]c3ccccc23)NC(=O)[C@H](CC(C)C)NC(=O)[C@H](CC(N)=O)NC1=O)[C@H](C)O | -2.22 | 
31 | Nc1ccn([C@@H]2O[C@H](CO)[C@@H](O)[C@H]2O)c(=O)n1 | -12.5 | 
32 | CCC(c1ccc(O)cc1)C(CC)c1ccc(O)cc1 (stereo not drawn) | -6.83 | 
33 | CCCCn1c(=O)n(Cc2ccccc2F)c(=O)c2[nH]c(Cc3ccc(NC(C)=O)cc3)nc21 | 11.2 | 
